Compound activity deposited in PubChem BioAssay by The Scripps Research Institute Molecular Screening Center.
hgDAF12 agonist: H. glycines DAF-12 receptor agonists, primary screen, cell-based, luminescence, HEK293, GAL4 fusion, UAS-luciferase. HEK293 GAL4-hgDAF12 UAS-luciferase reporter, agonist luminescence; normalized to butyrate control. 1.8% of 370,000 active. Nuclear hormone receptor DAF-12 (Heterodera glycines), GAL4 fusion. activation, % at 6.8 µM;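 active = activation above a cutoff set at the mean of all screened compounds plus 3 SD, cut at about 10% in these data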
DAX1 inh-1: DAX1 (NR0B1) inhibitors, primary screen, cell-based, HEK293, Gal4-DAX1, luciferase luminescence; Nuclear receptor subfamily 0 group B member 1 (Homo sapiens), P51843; HEK293 Gal4-DAX1 luciferase reporter; inhibition, % at 6.75 µM; 0.99% of 340,000 active;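 active = inhibition above the mean over all tested compounds plus 3 SD, cut at about 4.2% in these data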;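 also: inhibition shows as a rise in luminescence from relieved DAX1 repression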
Target sequence (P51843 207-470 limits assumed): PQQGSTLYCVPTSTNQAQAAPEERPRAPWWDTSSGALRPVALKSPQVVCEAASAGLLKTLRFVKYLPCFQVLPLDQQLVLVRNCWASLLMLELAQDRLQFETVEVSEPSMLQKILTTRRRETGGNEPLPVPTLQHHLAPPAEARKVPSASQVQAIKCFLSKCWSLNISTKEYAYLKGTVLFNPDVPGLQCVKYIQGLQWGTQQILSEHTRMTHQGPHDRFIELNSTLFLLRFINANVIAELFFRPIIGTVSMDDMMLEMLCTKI
ssDAF-12 act: S. stercoralis DAF-12 nuclear receptor activators, primary screen, cell-based, luminescence, HEK293, GRIP1 co-expression, lit1-tk-luc. Nuclear hormone receptor DAF-12 (Strongyloides stercoralis). 1% of 370,000 active. HEK293 ssDAF-12/GRIP1 lit1-tk-luc reporter; % of 3 µM dafachronic acid response. activation, % at 6.8 µM;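 active = activation above the mean over all tested compounds plus 3 SD, cut at about 0.9% in these data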
FXN GAA850 act: FXN promoter activators, primary screen, cell-based, luciferase luminescence, HEK293 lucGAA850; HEK293 lucGAA850 FXN promoter luciferase reporter, 24 h; percent of 10 µM SAHA response; activation, % at 6 µM; 0.56% of 360,000 active;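 active = activation above the average of all compounds screened plus 3 SD, cutoff fixed separately per campaign, cut at about 7.5% in these data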
hcDAF-12 act: H. contortus DAF-12 nuclear receptor activators, primary screen, cell-based, luminescence, HEK293, lit1-tk-luc reporter; activation, % at 6.8 µM; AID 652067, 2013; HEK293 hcDAF-12 lit1-tk-luc reporter; 0% DMSO, 100% Δ7-dafachronic acid; 1.4% of 370,000 active;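 active = activation above the mean of all tested compounds plus 3 SD, cut at about 5.5% in these data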
DAX1 inh-2: DAX1 (NR0B1) inhibitors on StAR promoter, primary screen, cell-based, luminescence, SF-1 (NR5A1), full-length DAX-1; 1.1% of 370,000 active; HEK293T StAR-luciferase reporter, SF-1/DAX-1 repression relief; inhibition, % at 6.8 µM; AID 652010, 2013;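 active = inhibition above the mean over all tested compounds plus 3 SD, cut at about 3.6% in these data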;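 also: higher inhibition means more luminescence from relief of DAX-1 repression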
Numbers stand for hits; . = inactive; / = no result given. Most compounds without a hit are left out; they make up all but 4.5% or so of the library.

SMILES | hgDAF12 agonist | DAX1 inh-1 | ssDAF-12 act | FXN GAA850 act | hcDAF-12 act | DAX1 inh-2
COC(=O)c1cc(=O)n(Cc2ccc(F)cc2)c(=NCc2ccc(F)cc2)s1 | . | . | 1.4 | . | . | .
O=C(CCc1nnc(Cc2cccc(C(F)(F)F)c2)o1)NCC(F)(F)F | . | . | . | . | . | .
Cc1ccc(C2(COC(=O)C(C)C)CO2)c(OC(=O)C(C)C)c1 (stereo unspecified) | . | 4.6 | . | . | . | .
c1ccc(-c2nnc(NC3=NCCC3)o2)cc1 | . | . | . | . | . | 4.1
Cc1occc1-c1nc(-c2ccccn2)no1 | 11.3 | . | . | . | 6.0 | .
COc1cc(OC)c(OC)cc1/C=C1\Oc2cc(OCC(=O)N3Cc4ccccc4C[C@H]3C(=O)O)ccc2C1=O | / | 4.5 | / | . | / | /
Cc1ccc(C(=O)Nc2cnc3ccccc3c2)cc1 | . | . | . | . | . | .
CC(=O)n1cc(/C=N/NC(=O)c2ccccc2O)c2ccccc21 | . | 5.0 | . | . | . | .
CC(=O)N1CSCC1C(=O)NNS(=O)(=O)c1cccc(C(F)(F)F)c1 (stereo unspecified) | . | 6.3 | . | . | . | .
C=CCSC1=N/C(=C/c2ccsc2)C(=O)N1c1ccccc1 | . | 5.0 | . | . | . | .
Cc1ccc(CSc2nc3ncccc3[nH]2)cc1 | 12.9 | . | . | . | . | .
CCOC(=O)c1c(C)[nH]c(C(=O)OCC(=O)NCc2ccccc2)c1C | . | . | . | . | . | .
CC(C)C(=O)Nc1cccc(NC(=O)c2cccc([N+](=O)[O-])c2)c1 | . | 5.5 | . | . | . | .
CC(=O)NCc1ccc(-c2csc(-c3cccs3)n2)cc1 | 12.4 | . | . | . | . | .
Cc1c(C#N)c(N=CN(C)C)c(C(=O)c2ccccc2)n1-c1ccccc1 | . | . | . | . | . | .
N#Cc1ccc(C(=O)Nc2cccc3ncccc23)c(F)c1 | . | . | . | . | . | .
CN1C(=O)/C(=C/c2ccccc2Cl)Sc2ccc(C(=O)NCc3cccnc3)cc21 | . | . | . | . | . | .
N/C(=N\NC(=O)c1ccc(F)cc1)c1cc2ccccc2oc1=O | . | . | . | . | . | .
O=C(N/N=C/c1ccoc1)c1ccccc1O | . | . | . | . | . | 3.7
CC(CCc1ccccc1)NS(=O)(=O)c1ccccc1F (stereo unspecified) | . | . | . | . | . | .
CC(=Nc1cccc(O)c1)c1sc2ccccc2c1O | . | . | 1.5 | . | . | .
COc1ccc(NC(=O)CN(C)C(=O)CCCc2c[nH]c3ccccc23)cc1 | . | . | . | . | . | .
O=C(N/N=C/c1ccoc1)c1cc(O)cc(O)c1 | . | . | . | . | . | .
COc1ccc(CN(CCC#N)C(=S)NC(=O)c2ccccc2)cc1 | . | . | . | . | . | .
Cc1ccccc1CSCCNC(=O)COc1ccc(Cl)cc1 | . | 6.6 | . | . | . | .
CCCCc1cc(=O)oc2c(CN(C)C)c(O)c(Cl)cc12 | . | . | 1.3 | . | . | .
CN(C)c1ccc(-c2csc(C(O)c3ccc(F)cc3)n2)cc1 (stereo unspecified) | . | / | . | . | . | .
Cc1nc2ccccn2c1P(=O)(c1ccccc1)c1ccccc1 | . | / | . | / | . | /
